# Reference: PubChem BioAssay AID1345083 (National Center for Advancing Translational Sciences (NCATS), 2018)
# Out of some 94,000 compounds screened, about 6,200 (6.6%) were called active. Another 31% or so got no clear call; they are omitted. What follows is part of a selection rich in actives, with near analogues and random picks from the rest. A number with no mark means an inactive call. Calls follow the shape of the dose curve; as a rule, active = well fitted inhibition curve with a large enough effect; inconclusive = small, poorly fitted or top-dose-only effect; inactive = flat fitted curve, though single readings scatter.
# Experiment: Cytotoxic Profiling in HEK 293 Cell Line of Diverse Libraries Using Quantitative High-Throughput Screening; also: nearly all actives have a fitted effect of over 60% in size
# Settings: HEK 293 viability, ATP luminescence (CellTiter-Glo), 48-72 h; series mostly up to 115 µM; activity change, negative = cytotoxicity: at the top concentration
# Outline: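 250 HEK 293 cells/well; compound by pintool; incubated 48 or 72 hr at 37 degree Celsius; CellTiter-Glo added, 10 min RT, luminescence imaged.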
# % is scaled to controls: 0 for no effect and ±100 for the full control effect; potency is read from the fitted curve at half-maximal effect.
SMILES,"activity change, negative = cytotoxicity",Potency,outcome
CCC(C(=O)NCCn1ccn2nc(-c3ccc(F)cc3)cc2c1=O)c1ccccc1 (stereo unspecified),,20 µM (active),
CCn1ccc(C(=O)N2CCCC(c3noc(COC)n3)C2)n1 (stereo unspecified),1.51%,,
Cc1ccc(CN2CCOC[C@H]2c2ncc(-c3cccc(F)c3)[nH]2)cc1,,70.8 µM (active),
O=C(Nc1ccc(F)cc1)C1CCCN(Cc2cccc(-c3ccc(F)cc3F)c2)C1 (stereo unspecified),,35.5 µM (active),
COc1ccc(NC(=O)c2ccc3c(c2)N(S(C)(=O)=O)CC3)cc1OC,-25%,,
CCN(CC)C(=O)N1CCCC(c2nc(CCOCC3CCOCC3)no2)C1 (stereo unspecified),-24%,,
COc1cccc(CN2Cc3nc(-c4cc(F)cc(F)c4)ccc3OCC2=O)c1,,63.1 µM (active),
CNC(=O)c1cc(C2CC2)nc2c1c(C1CCN(C(=O)C(C)C)C1)nn2C (stereo unspecified),-22%,,
CCC(=O)N1CCC(CC(=O)N2CCOCC2)C1 (stereo unspecified),,,inactive
Cc1noc([C@@H]2CC(F)(F)CN2C(=O)c2cc(C)on2)n1,,,inactive
COc1ccccc1-c1cnc(NC(=O)c2ccc(Cl)cc2)c2c1CCO2,,63.1 µM (active),
Nc1nc(C2CC(NC(=O)CCc3nc4ccc(F)cc4[nH]3)C2)cc(=O)[nH]1 (stereo unspecified),-11.3%,,
COCC(=O)N1C[C@@H](COc2cccnc2)[C@H](c2ccccn2)C1,-1.3%,,
O=C(Nc1ccc(Cl)cc1)N[C@H]1CO[C@H]2[C@@H]1OC[C@H]2O,,,inactive [at 172 µM]
C#CCNC(=O)CC[C@H]1CNC(=O)[C@@H]2[C@@H](CCN2Cc2ccc(N(C)C)cc2)N1C,-24.8% [at 172 µM],,
O=C(Nc1ccc(-c2nnc3n2CCCC3)cc1)c1ccccn1,0.901%,,
O=C([C@@H]1C[C@H](Oc2cccnc2)CN1C(=O)Cc1cccc(F)c1)N1CCCC1,1.61%,,
COc1ccc(-c2ccc(C(=O)NCc3ccccc3Cl)cc2)nn1,-9.88% [at 172 µM],,
c1ccc(-n2cnnc2CC2CCN(Cc3ccc(-c4ccn[nH]4)o3)CC2)cc1,3.74%,,
O=C(c1ccoc1)N1CCCN(C(=O)C2COc3ccccc3C2)CC1 (stereo unspecified),,,inactive
COc1ccc(CN2C=C(C(=O)OCc3nc(C)no3)C(C)=NS2(=O)=O)cc1,,,inactive
COc1ccc2ccc(OCc3nc(C(=O)N4CCC(=O)NCC4C)co3)cc2c1 (stereo unspecified),,44.7 µM (active),
COc1ccc(CCC(=O)N2CCCC(n3c(C)cnc3C3CCOCC3)C2)cc1 (stereo unspecified),-23.1%,,

SMILES,"activity change, negative = cytotoxicity",Potency,outcome
Cc1ccc(NC(=O)c2nnn3c2COC(c2ccc(F)cc2)C3)c(Br)c1 (stereo unspecified),2.77%,,
CS(=O)(=O)c1ccc(CN2CCC[C@H]2c2nc(-c3ccc(N4CCC(C(N)=O)CC4)nc3)no2)cc1,-12.9%,,
COc1ccc(-c2ccc(C(=O)N3CCN(C(=O)c4cccc(Cl)c4)CC3)cc2)nn1,-0.234%,,
CC(=O)NCc1nnc2n1C(C(=O)N1CCN(C)CC1)CC2 (stereo unspecified),-19% [at 172 µM],,
O=C(NCc1ccc(F)c(F)c1)C1CCCN(Cc2cccc(-c3cccs3)c2)C1 (stereo unspecified),,5.62 µM (active),
Cc1cc2occ(CC(=O)N3CC[C@](C)(O)[C@@H](O)C3)c2cc1Cl,-2.57%,,
Cc1nc(N2CCC(NC(=O)c3ccc4c(c3)OCO4)CC2)cc(C(F)(F)F)n1,-17.7%,,
O=C(N1CCC(Cc2nc(-c3ccccc3)n[nH]2)C1)C1(c2ccccc2)CC1 (stereo unspecified),,44.7 µM (active),
CN1C[C@@H](NC(=O)CC(C)(C)C)C[C@H]1c1nc(Cc2ccccc2)no1,-26.1% [at 172 µM],,
Cc1cnc(-c2cccnc2)n1C1CCN(S(=O)(=O)c2cccc(F)c2)CC1,-7.54%,,
O=C(NCc1cccc(F)c1)C1CN(c2ccccc2)C(=O)N1 (stereo unspecified),4.55% [at 172 µM],,
O=C(c1ccc(N2CC3CC(C2)[C@H]2CCCC(=O)N2C3)nc1)N1CCCCC1 (stereo partly specified),-4.66%,,
COc1ccc(CC(=O)NC2CCN(c3ccc4nnc(C)n4n3)CC2)cc1,4.27%,,
O=C(NC1CCCN(CCn2nc3n(c2=O)CCCC3)C1)c1ccc(F)cc1 (stereo unspecified),,,inactive
COc1ccc(-c2ccccc2CN)cc1,-3.51% [at 172 µM],,
COCCNC(=O)[C@H]1C[C@H](Oc2cccnc2)CN1C(=O)NC1CCCCC1,-13.6%,,
CNC(=O)c1cc(C2CC2)nc2onc(C3CCN(C(=O)Nc4ccccc4)C3)c12 (stereo unspecified),-12.7%,,
COC(=O)[C@@H]1Cc2ncn(Cc3ccc(Cl)cc3)c2CN1S(=O)(=O)c1ccc(C(C)=O)cc1,-1.59%,,
N#Cc1ccc(CN2CCC[C@H]2c2nc(-c3ccc(F)cn3)no2)cc1,-15.4% [at 172 µM],,
Cc1ccc(CN2CCN(c3nc4ccccc4o3)CC2CCO)cc1 (stereo unspecified),,44.7 µM (active),
O=C1c2cnc(-c3ccc(O)c(F)c3)nc2OCCN1Cc1ccccc1,-28.2% [at 172 µM],,
COc1cccc(C(=O)N2CCc3nc(C(C)C)nc(-c4ccc(Cl)cc4)c3C2)c1,,89.1 µM (active),
COCCc1noc(Cc2c(C)nn(-c3ccccc3)c2C)n1,-1.66%,,
